Several values for one entry are separate records, joined by “and”; a condition that tells them apart may be missing. Equal entries are not always repeated. Inconclusive results are not listed. Some compounds were tested as several samples or in several runs, with calls that do not always agree. Activity calls are given as the source filed them. How the source made its calls, unless noted: active means hit-call score of the fitted dose curve at least 0.9, where 1 is the maximum; inconclusive means response in the unintended direction; inactive means score below 0.9.
Key:
[1] = molecular target: Cytochrome P450 3A4 (Homo sapiens) (UniProt P08684); experiment: NVS_ADME_hCYP3A4: NovaScreen (NVS) CYP450-related Enzyme Activity (ADME) Assay for human CYP3A4 (AID 2283110)
Outline: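 Cell-free assay using insect-cell-expressed human CYP3A4 with a fluorogenic substrate; fluorescence intensity was read 0.33 hour after dosing. Loss of signal relative to acetonitrile vehicle indicated inhibition. Primary single-concentration screen at 10 uM, in duplicate, then concentration series.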

[2] = molecular target: human Caspase 5 (CASP5), CASP5 (gene 838) (UniProt P51878); experiment: NVS_ENZ_hCASP5: NovaScreen (NVS) Enzymatic Assay for human Caspase 5 (CASP5) (AID 2283137)
Chain of human Caspase 5 (CASP5), CASP5 (gene 838) (P51878 whole entry, looked up): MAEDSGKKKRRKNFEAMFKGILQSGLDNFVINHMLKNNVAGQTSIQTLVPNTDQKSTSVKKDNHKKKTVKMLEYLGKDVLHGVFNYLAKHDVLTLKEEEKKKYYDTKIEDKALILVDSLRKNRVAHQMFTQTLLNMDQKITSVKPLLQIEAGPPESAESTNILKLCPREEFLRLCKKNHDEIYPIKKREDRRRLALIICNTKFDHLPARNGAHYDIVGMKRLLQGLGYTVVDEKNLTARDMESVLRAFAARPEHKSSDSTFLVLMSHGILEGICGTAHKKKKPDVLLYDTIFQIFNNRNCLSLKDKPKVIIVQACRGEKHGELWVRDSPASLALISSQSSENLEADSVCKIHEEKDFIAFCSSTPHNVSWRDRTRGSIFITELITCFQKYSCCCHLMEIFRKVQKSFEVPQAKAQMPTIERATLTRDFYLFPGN
Outline: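 Recombinant human caspase 5 expressed in E. coli, fluorogenic substrate, fluorescence read 2 h after dosing. Single-point 25 uM duplicate screen, then concentration-response to maximum 50 uM for actives; DMSO baseline.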

[3] = molecular target: human AKT serine/threonine Kinase 2 (AKT2), AKT2 (gene 208) (UniProt P31751); experiment: NVS_ENZ_hAKT2: NovaScreen (NVS) Enzymatic Assay for human AKT serine/threonine Kinase 2 (AKT2) (AID 2283141)
Chain of human AKT serine/threonine Kinase 2 (AKT2), AKT2 (gene 208) (P31751 whole entry, looked up): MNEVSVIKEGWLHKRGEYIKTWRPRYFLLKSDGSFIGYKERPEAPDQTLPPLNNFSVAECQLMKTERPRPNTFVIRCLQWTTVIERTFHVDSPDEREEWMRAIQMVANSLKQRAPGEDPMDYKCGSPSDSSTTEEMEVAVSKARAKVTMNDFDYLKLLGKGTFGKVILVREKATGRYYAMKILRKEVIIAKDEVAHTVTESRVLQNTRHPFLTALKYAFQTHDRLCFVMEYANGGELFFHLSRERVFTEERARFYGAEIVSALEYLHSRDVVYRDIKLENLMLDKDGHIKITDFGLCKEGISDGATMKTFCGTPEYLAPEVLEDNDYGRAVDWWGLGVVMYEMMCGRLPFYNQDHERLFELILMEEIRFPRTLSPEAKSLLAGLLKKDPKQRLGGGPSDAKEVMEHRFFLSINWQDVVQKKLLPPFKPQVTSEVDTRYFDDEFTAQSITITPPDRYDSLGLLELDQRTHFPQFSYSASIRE
Outline: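 Cell-free fluorescence/electrophoretic mobility shift readout of recombinant human AKT2 activity, 1 h after chemical dosing. Duplicate primary screen at 25 uM, then singleton concentration-response up to 50 uM; loss of signal versus DMSO baseline.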

[4] = molecular target: human Caspase 4 (CASP4), CASP4 (gene 837) (UniProt P49662); experiment: NVS_ENZ_hCASP4: NovaScreen (NVS) Enzymatic Assay for human Caspase 4 (CASP4) (AID 2283143)
Outline: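 The cell-free assay used E. coli-expressed enzyme with a fluorogenic substrate, read 2 h after dosing. Signal loss was scored versus DMSO. Screening was in duplicate at 25 uM, then singleton concentration-response up to 50 uM.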

[5] = molecular target: Cytochrome P450 2C19 (Homo sapiens) (UniProt P33261); experiment: NVS_ADME_hCYP2C19: NovaScreen (NVS) CYP450-related Enzyme Activity (ADME) Assay for human CYP2C19 (AID 2283113);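 on AC50: potency for inhibition seen as loss of fluorescent signal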
Outline: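 Cell-free assay of recombinant human CYP2C19 expressed in insect cells, with a fluorogenic substrate; fluorescence intensity read 1 hour after dosing. Loss of signal relative to acetonitrile negative control indicates inhibition. Primary screen at 10 uM in duplicate, then concentration series.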

[6] = molecular target: human CYP2C9, CYP2C9 (gene 1559) (UniProt P11712); experiment: NVS_ADME_hCYP2C9: NovaScreen (NVS) CYP450-related Enzyme Activity (ADME) Assay for human CYP2C9 (AID 2283108)
Chain of human CYP2C9, CYP2C9 (gene 1559) (P11712 whole entry, looked up): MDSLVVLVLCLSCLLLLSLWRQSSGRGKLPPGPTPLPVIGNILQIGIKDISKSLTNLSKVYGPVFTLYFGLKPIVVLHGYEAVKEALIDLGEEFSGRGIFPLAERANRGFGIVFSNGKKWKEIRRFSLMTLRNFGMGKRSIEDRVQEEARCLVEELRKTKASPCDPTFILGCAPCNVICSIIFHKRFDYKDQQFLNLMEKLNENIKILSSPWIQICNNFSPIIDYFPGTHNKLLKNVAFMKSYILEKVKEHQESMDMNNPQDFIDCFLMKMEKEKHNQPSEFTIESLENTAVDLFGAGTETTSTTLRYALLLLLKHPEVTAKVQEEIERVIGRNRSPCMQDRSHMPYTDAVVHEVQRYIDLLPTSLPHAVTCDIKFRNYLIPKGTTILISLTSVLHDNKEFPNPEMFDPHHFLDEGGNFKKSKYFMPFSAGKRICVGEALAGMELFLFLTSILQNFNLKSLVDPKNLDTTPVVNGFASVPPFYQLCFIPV
Outline: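 Cell-free assay of recombinant human CYP2C9 produced in Sf9 cells, with enzyme activity read by fluorescence intensity 0.75 h after compound addition. Loss of signal versus an acetonitrile negative control indicates inhibition. Primary screen used 10 uM in duplicate; actives were retested in concentration series.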

[7] = molecular target: rat CYP2A1, Cyp2a1 (gene 24894) (UniProt P11711); experiment: NVS_ADME_rCYP2A1: NovaScreen (NVS) CYP450-related Enzyme Activity (ADME) Assay for rat CYP2A1 (AID 2283114; active means hit-call score of the fitted dose curve at least 0.9, where 1 is the maximum; inactive means score below 0.9)
Chain of rat CYP2A1, Cyp2a1 (gene 24894) (P11711 whole entry, looked up): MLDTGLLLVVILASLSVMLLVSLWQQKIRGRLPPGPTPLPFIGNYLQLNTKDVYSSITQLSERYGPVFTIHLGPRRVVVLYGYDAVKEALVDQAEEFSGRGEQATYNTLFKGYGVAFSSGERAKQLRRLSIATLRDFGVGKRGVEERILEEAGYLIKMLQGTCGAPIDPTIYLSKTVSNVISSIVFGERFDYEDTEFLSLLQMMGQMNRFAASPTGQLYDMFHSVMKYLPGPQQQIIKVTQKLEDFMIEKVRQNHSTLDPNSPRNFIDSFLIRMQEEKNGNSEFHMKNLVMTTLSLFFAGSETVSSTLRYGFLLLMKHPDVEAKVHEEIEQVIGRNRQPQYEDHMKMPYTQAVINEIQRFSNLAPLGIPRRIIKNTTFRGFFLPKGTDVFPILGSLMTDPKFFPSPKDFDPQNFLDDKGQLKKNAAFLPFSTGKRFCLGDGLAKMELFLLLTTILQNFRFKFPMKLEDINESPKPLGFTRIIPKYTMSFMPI
Outline: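 Recombinant rat CYP2A1, cell-free, fluorogenic substrate turnover read by fluorescence intensity 0.75 h after dosing. Primary screen at 10 uM in duplicate; actives rerun as concentration-response up to 20 uM; loss of signal versus acetonitrile control.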

[8] = molecular target: rat CYP2C11, Cyp2c11 (gene 29277) (UniProt P08683); experiment: NVS_ADME_rCYP2C11: NovaScreen (NVS) CYP450-related Enzyme Activity (ADME) Assay for rat CYP2C11 (AID 2283118)
Chain of rat CYP2C11, Cyp2c11 (gene 29277) (P08683 whole entry, looked up): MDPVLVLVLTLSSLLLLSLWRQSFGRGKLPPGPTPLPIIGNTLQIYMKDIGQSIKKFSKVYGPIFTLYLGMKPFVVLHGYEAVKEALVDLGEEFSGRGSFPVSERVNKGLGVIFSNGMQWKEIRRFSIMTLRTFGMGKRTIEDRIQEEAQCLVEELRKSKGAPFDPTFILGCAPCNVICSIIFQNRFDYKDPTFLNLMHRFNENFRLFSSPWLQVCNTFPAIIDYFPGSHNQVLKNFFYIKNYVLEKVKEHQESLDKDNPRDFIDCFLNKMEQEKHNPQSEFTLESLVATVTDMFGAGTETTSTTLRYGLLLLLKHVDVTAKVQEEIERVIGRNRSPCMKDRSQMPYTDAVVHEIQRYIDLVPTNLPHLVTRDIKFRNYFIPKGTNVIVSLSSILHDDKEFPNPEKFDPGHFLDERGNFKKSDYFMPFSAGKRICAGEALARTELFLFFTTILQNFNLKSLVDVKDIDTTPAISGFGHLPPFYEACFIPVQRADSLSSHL
Outline: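 Cell-free recombinant rat enzyme with fluorescent substrate; readout 0.33 h after dosing, loss of signal versus acetonitrile control. Initial duplicate single-point at 10 uM; actives rerun in concentration series.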

rat CYP2C6, gene 293989 = experiment: NVS_ADME_rCYP2C6: NovaScreen (NVS) CYP450-related Enzyme Activity (ADME) Assay for rat CYP2C6 (AID 2283120)
Outline: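 Cell-free recombinant rat CYP2C6 with fluorogenic substrate, read by fluorescence 1 h after dosing; acetonitrile as negative control. Primary screen at 10 uM in duplicate, actives then in concentration-response up to 20 uM.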

[9] = molecular target: rat CYP2D2, Cyp2d26 (gene 25053) (UniProt P10634); experiment: NVS_ADME_rCYP2D2: NovaScreen (NVS) CYP450-related Enzyme Activity (ADME) Assay for rat CYP2D2 (AID 2283124)
Chain of rat CYP2D2, Cyp2d26 (gene 25053) (P10634 whole entry, looked up): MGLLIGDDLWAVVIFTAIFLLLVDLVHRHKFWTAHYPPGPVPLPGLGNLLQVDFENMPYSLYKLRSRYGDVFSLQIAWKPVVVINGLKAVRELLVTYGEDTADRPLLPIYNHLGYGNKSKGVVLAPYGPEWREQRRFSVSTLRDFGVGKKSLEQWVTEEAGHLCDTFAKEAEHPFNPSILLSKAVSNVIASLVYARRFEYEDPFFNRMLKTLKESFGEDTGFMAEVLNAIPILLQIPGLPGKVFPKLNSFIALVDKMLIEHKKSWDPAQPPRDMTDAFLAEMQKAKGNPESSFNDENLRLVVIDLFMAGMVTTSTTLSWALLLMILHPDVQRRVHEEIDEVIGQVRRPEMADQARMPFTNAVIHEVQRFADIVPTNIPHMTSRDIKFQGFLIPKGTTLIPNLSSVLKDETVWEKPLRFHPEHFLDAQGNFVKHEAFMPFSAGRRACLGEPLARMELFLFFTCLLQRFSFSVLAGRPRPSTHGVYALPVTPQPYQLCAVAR
Outline: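 Recombinant rat CYP2D2 in a cell-free fluorogenic activity assay, fluorescence read 0.75 h after dosing. Primary screen in duplicate at 10 uM; actives re-run singly in concentration-response to 20 uM, relative to acetonitrile.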

rat CYP3A1, gene 25642 = experiment: NVS_ADME_rCYP3A1: NovaScreen (NVS) CYP450-related Enzyme Activity (ADME) Assay for rat CYP3A1 (AID 2283126)
Outline: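 Cell-free recombinant CYP assay with fluorescent substrate, read 0.5 h after dosing. Screened at 10 uM in duplicate, hits at up to 20 uM in concentration-response; loss of signal versus acetonitrile baseline.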

[10] = molecular target: rat CYP3A2, Cyp3a2 (gene 266682) (UniProt P05183); experiment: NVS_ADME_rCYP3A2: NovaScreen (NVS) CYP450-related Enzyme Activity (ADME) Assay for rat CYP3A2 (AID 2283128)
Chain of rat CYP3A2, Cyp3a2 (gene 266682) (P05183 whole entry, looked up): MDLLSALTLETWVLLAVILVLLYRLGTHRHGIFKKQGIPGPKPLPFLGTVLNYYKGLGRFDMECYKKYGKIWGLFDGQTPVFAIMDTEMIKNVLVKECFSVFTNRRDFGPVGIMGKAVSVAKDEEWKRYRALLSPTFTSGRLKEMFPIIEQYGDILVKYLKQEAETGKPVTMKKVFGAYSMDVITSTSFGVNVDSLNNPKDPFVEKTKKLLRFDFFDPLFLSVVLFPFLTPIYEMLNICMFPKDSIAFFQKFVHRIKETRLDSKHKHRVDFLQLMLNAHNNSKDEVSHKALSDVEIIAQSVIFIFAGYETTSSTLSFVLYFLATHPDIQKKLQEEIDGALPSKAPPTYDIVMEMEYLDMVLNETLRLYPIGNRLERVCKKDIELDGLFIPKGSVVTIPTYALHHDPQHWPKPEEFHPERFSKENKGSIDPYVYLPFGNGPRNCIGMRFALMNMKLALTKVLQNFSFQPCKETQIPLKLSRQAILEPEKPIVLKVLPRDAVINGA
Outline: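 Cell-free rat CYP3A2 enzyme assay with fluorescent substrate, read 0.5 h after dosing. Primary duplicate screen at 10 uM; actives run in concentration-response up to 20 uM, relative to acetonitrile baseline.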

[11] = molecular target: human Beta-secretase (BACE), BACE1 (gene 23621) (UniProt P56817); experiment: NVS_ENZ_hBACE: NovaScreen (NVS) Enzymatic Assay for human Beta-secretase (BACE) (AID 2283140);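 further: hits are inhibitors that reduce fluorescent substrate signal versus DMSO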
Chain of human Beta-secretase (BACE), BACE1 (gene 23621) (P56817 whole entry, looked up): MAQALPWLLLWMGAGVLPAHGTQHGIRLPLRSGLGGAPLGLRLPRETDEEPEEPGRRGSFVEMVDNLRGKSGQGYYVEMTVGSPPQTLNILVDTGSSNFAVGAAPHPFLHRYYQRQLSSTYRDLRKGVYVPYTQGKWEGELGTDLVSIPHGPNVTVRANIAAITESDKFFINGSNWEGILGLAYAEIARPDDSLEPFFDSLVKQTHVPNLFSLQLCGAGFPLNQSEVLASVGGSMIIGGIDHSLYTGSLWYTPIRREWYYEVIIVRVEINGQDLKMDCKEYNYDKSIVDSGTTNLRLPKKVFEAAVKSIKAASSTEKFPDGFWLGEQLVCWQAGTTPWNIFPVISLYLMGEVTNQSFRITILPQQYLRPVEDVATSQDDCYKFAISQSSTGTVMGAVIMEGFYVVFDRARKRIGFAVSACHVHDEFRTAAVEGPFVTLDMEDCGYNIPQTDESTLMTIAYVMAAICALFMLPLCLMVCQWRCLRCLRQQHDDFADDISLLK
Outline: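 Cell-free assay of recombinant Sf9-expressed human BACE with fluorescent substrate, read by fluorescence intensity after 1 h. Primary screen in duplicate at 25 uM; actives then run in concentration series; loss of signal relative to DMSO.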

CDK2 (gene 1017) = CDK2 (gene 1017) (UniProt P24941); experiment: NVS_ENZ_hCDK2: NovaScreen (NVS) Enzymatic Assay for human Cyclin-Cependent Kinase 2 (CDK2) (AID 2283144)
Outline: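 Cell-free recombinant human CDK2 with fluorescent substrate, product separated by electrophoretic mobility shift; 1 hr read. Primary screen at 25 uM in duplicate, actives retested in concentration-response up to 50 uM; loss of signal versus DMSO.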

[12] = molecular target: rat CYP2C13, Cyp2c13 (gene 171521) (UniProt P20814); experiment: NVS_ADME_rCYP2C13: NovaScreen (NVS) CYP450-related Enzyme Activity (ADME) Assay for rat CYP2C13 (AID 2283121)
Chain of rat CYP2C13, Cyp2c13 (gene 171521) (P20814 whole entry, looked up): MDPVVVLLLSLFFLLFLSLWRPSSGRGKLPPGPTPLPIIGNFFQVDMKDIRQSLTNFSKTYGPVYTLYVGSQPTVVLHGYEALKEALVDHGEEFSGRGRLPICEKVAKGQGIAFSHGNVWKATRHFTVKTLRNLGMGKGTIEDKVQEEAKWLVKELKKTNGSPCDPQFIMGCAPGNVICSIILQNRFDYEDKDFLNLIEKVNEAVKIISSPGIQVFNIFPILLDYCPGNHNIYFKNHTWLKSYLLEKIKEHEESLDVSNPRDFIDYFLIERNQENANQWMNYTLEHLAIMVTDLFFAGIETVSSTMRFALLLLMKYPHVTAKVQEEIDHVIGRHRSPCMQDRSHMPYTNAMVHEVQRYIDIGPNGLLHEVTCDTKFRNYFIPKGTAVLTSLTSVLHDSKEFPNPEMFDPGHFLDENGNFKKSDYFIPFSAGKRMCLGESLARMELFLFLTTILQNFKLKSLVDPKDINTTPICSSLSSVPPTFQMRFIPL
Outline: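 Recombinant rat CYP2C13 with fluorogenic substrate, 0.75 h cell-free incubation; primary screen in duplicate at 10 uM, actives followed in concentration series. Fluorescence loss relative to acetonitrile control indicates inhibition.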

[13] = molecular target: human Acid Phosphatase 1 (ACP1), ACP1 (gene 52) (UniProt P24666); experiment: NVS_ENZ_hACP1: NovaScreen (NVS) Enzymatic Assay for human Acid Phosphatase 1 (ACP1) (AID 2283136)
Outline: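 Recombinant enzyme expressed in Sf9 cells, tested cell-free; activity read by fluorescence with electrophoretic mobility shift separation of substrate and product, 1.5 h after dosing. Primary screen in duplicate at 25 uM, actives then run in concentration series; loss of signal versus DMSO.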

[14] = molecular target: human AKT serine/threonine Kinase 1 (AKT1), AKT1 (gene 207) (UniProt P31749); experiment: NVS_ENZ_hAKT1: NovaScreen (NVS) Enzymatic Assay for human AKT serine/threonine Kinase 1 (AKT1) (AID 2283138)
Chain of human AKT serine/threonine Kinase 1 (AKT1), AKT1 (gene 207) (P31749 whole entry, looked up): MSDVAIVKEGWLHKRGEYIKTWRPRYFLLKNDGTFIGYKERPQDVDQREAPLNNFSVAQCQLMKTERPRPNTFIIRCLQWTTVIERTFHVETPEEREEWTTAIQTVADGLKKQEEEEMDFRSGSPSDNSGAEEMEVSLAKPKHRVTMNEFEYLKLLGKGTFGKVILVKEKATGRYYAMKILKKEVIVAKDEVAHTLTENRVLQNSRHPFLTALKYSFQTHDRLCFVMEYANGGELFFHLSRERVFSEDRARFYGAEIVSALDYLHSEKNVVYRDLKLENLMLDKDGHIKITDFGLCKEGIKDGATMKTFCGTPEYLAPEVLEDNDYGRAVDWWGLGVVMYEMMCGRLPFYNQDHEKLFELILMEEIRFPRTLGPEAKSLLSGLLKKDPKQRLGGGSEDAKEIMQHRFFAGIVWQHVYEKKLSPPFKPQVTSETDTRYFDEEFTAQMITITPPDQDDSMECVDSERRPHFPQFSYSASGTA
Outline: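 Recombinant human AKT1 with a specific substrate, product separated by electrophoretic mobility shift, read after 1 h. Compounds at 25 uM in duplicate, then concentration-response up to 50 uM for hits; inhibition relative to DMSO.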

Caspase-3 (Homo sapiens) = Caspase-3 (Homo sapiens) (UniProt P42574); experiment: NVS_ENZ_hCASP3: NovaScreen (NVS) Enzymatic Assay for human Caspase 3 (CASP3) (AID 2283139)
Outline: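 Recombinant human caspase-3 from E. coli with a fluorogenic substrate, read by fluorescence 1 h after dosing. Primary screen in duplicate at 25 uM. Actives (for example ≥30% inhibition) rerun as concentration-response up to 50 uM.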

[15] = molecular target: human Caspase 8 (CASP8), CASP8 (gene 841) (UniProt Q14790); experiment: NVS_ENZ_hCASP8: NovaScreen (NVS) Enzymatic Assay for human Caspase 8 (CASP8) (AID 2283146)
Outline: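 E. coli-expressed enzyme was used in a cell-free fluorogenic substrate assay read 1 h after dosing. Loss of signal was scored relative to DMSO, and the primary screen was run in duplicate at 25 uM.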

[16] = molecular target: human Casein Kinase 2- alpha 2 beta 2 (CK2a2b2), CSNK2A1 (gene 1457) (UniProt P68400); experiment: NVS_ENZ_hCK2a2b2: NovaScreen (NVS) Enzymatic Assay for human Casein Kinase 2- alpha 2 beta 2 (CK2a2b2) (AID 2283147)
Outline: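 Cell-free recombinant CK2 α2β2 holoenzyme with a fluorescent peptide substrate; product separated by electrophoretic mobility shift and read 1 h after dosing. Single-point screen at 25 uM in duplicate; actives were followed with concentration-response up to 50 uM versus DMSO.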

Measured: AC50

CCC(O)=C1C(=O)CC(C(=O)O)CC1=O (centres undefined)
inactive: [1] | [2] | [3] | [4]

C#C[C@]1(O)CC[C@H]2[C@@H]3CCC4=CC(=O)CC[C@@H]4[C@H]3CC[C@@]21CC
active: [5] 1.24 µM

CCCCOCCOCCOCc1cc2c(cc1CCC)OCO2
inactive: [7] | [9]
active: [6] 4.31 µM | [5] 1.73 µM | [8] 7570 nM | rat CYP2C6, gene 293989 6.42 µM | rat CYP3A1, gene 25642 5.03 µM | [10] 4.85 µM

O=C(c1ccc(O)cc1O)c1ccc(O)cc1O
active: [1] 5.88 µM | [5] 6.3 µM | CDK2 (gene 1017) 17 µM
inactive: [11]

Oc1ccc(C(c2ccc(O)cc2)C(Cl)(Cl)Cl)cc1
active: [6] 2.08 µM | [1] 7.75 µM | [5] 1.03 µM | [7] 1.29 µM | [8] 188 nM | rat CYP2C6, gene 293989 2.57 µM | [12] 0.883 µM | [9] 2.74 µM | rat CYP3A1, gene 25642 2.7 µM | [10] 2.7 µM | [2] 10.1 µM | [11] 4.96 µM

CCCCC(CC)COC(=O)c1ccccc1C(=O)O (centres undefined)
active: [6] 5.35 µM | [5] 7.13 µM

CCOC(=O)[C@H](C)Oc1ccc(Oc2nc3ccc(Cl)cc3o2)cc1
inactive: [5]

S=C(S)NCCNC(=S)S.[Mn+2].[S-]C([S-])=NCCN=C([S-])[S-].[Zn+2]
inactive: [5] | [12] | Caspase-3 (Homo sapiens) | [4] | [15]
active: [6] 1.63 µM and 1.92 µM and 4.37 µM | rat CYP3A1, gene 25642 10 µM | [13] 4.22 µM and 4.27 µM | [14] 683 nM and 1.49 µM | [11] 9.11 µM | [3] 1.64 µM and 1.94 µM | [4] 0.179 µM | CDK2 (gene 1017) 0.879 µM | [16] 5.4 µM

S=C([S-])NCCNC(=S)[S-].[Mn+2]
inactive: [4] | [15]
active: [6] 10 µM | [5] 5.86 µM | [12] 10 µM | rat CYP3A1, gene 25642 7.1 µM | [2] 15.1 µM | [14] 1.05 µM | [11] 17.6 µM | [3] 606 nM | CDK2 (gene 1017) 11.4 µM | [16] 3.93 µM

CCCCC(CC)CN1C(=O)C2C3C=CC(C3)C2C1=O (centres undefined)
inactive: [3]
active: [1] 3 µM | [5] 8.18 µM | rat CYP3A1, gene 25642 6.63 µM | [10] 6.87 µM

COC(=O)c1c(Cl)nn(C)c1S(=O)(=O)NC(=O)Nc1nc(OC)cc(OC)n1
active: [6] 2.89 µM

C=CCOC(Cn1ccnc1)c1ccc(Cl)cc1Cl (centres undefined)
active: [6] 0.379 µM | [5] 0.062 µM | [7] 0.187 µM | [8] 463 nM | rat CYP2C6, gene 293989 0.452 µM | [9] 0.125 µM | rat CYP3A1, gene 25642 0.729 µM | [10] 0.874 µM

CC(=O)S[C@@H]1CC2=CC(=O)CC[C@]2(C)[C@H]2CC[C@@]3(C)[C@@H](CC[C@@]34CCC(=O)O4)[C@H]12
active: [5] 6.12 µM

CCOC(=O)C(C)Oc1ccc(Oc2nc3ccc(Cl)cc3o2)cc1 (centres undefined)
active: [5] 10 µM

CC(=O)[C@H]1CC[C@H]2[C@@H]3CCC4=CC(=O)CC[C@]4(C)[C@H]3CC[C@]12C
inactive: [6]
active: [6] 7.34 µM | [1] 5.46 µM and 2.77 µM | [5] 2.46 µM and 4.48 µM and 6.21 µM | [8] 3.08 µM and 6.76 µM

From PubChem BioAssay (EPA / NIEHS)
